Laboratory results from the supplement of paper PMC10681739.

How the values were obtained:
ETS1 [1] = biological target: T1, ETS1 (UniProt P14921); assay: ETS1 binding intensity (PBM fluorescence), ETS1 alone (arbitrary fluorescence units); higher = stronger binding; conditions: ETS1 concentration 1 nM; RUNX1 concentration 0 nM
T1 sequence: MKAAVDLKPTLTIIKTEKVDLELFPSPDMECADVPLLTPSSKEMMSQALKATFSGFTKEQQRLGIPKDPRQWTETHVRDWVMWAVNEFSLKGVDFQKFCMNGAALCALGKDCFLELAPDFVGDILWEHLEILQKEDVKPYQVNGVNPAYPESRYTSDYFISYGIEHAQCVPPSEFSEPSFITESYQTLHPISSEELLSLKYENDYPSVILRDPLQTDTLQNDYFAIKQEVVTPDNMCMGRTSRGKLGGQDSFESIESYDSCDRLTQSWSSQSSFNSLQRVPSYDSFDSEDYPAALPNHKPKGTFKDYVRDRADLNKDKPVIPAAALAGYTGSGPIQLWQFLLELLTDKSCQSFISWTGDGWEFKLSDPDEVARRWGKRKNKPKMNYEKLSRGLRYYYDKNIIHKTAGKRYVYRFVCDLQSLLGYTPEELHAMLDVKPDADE

RUNX1 [2] = biological target: RUNX1 (UniProt Q01196); assay: RUNX1 binding intensity (PBM fluorescence), RUNX1 alone (arbitrary fluorescence units); higher = stronger binding; conditions: RUNX1 concentration 2 nM; ETS1 concentration 0 nM
Chain of RUNX1 (Q01196 whole entry): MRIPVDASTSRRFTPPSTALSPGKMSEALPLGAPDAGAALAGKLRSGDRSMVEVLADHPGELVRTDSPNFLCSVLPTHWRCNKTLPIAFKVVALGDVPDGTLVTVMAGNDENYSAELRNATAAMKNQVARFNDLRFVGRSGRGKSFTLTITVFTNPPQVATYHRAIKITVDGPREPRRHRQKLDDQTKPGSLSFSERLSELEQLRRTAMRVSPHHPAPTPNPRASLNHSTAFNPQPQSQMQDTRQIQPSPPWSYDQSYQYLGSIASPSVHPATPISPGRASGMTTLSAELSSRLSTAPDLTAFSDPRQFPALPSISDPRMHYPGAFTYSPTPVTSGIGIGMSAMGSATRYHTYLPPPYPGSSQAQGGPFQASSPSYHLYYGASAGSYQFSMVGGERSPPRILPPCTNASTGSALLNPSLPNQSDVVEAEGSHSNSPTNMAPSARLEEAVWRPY
Method: (§1)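 Cooperative gcPBM on 36-bp genomic probes with neighbouring ETS1 and RUNX1 sites. Recombinant human RUNX1 (2 nM) was incubated alone or with ETS1 (25 nM) and detected with anti-RUNX1 antibody plus Alexa488 secondary. Values are medians over 4 replicate spots; the RUNX1+ETS1 data were normalised to the RUNX1-only data. The probes sit in constant array flanks that are not printed.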

ETS1 [3] = biological target: T1, ETS1; assay: ETS1 binding intensity (PBM fluorescence) in presence of RUNX1, normalised to ETS1-only experiment (arbitrary fluorescence units); higher = stronger binding; conditions: ETS1 concentration 1 nM; RUNX1 concentration 25 nM
RUNX1 [4] = biological target: RUNX1 (UniProt Q01196); assay: RUNX1 binding intensity (PBM fluorescence) in presence of ETS1, normalised to RUNX1-only experiment (arbitrary fluorescence units); higher = stronger binding; conditions: RUNX1 concentration 2 nM; ETS1 concentration 25 nM
Method: as §1
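Wherever RUNX1 binding intensity (PBM fluorescence) in presence of ETS1, normalised to RUNX1-only experiment is given: Full-length recombinant human ETS1 or RUNX1 bound to double-stranded 36-bp genomic probes on microarrays, detected by protein-specific primary antibody and Alexa488 secondary, spot fluorescence as median of four replicate spots.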
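Wherever RUNX1 binding intensity (PBM fluorescence), RUNX1 alone is given: Full-length recombinant human RUNX1 bound to double-stranded 36-bp genomic probes on a high-density microarray, scored as Alexa488 fluorescence per spot via anti-RUNX1 antibody, median of four replicate spots.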

| Sequence | ETS1 binding intensity (ETS1 [1]) | RUNX1 binding intensity (RUNX1 [2]) | ETS1 binding intensity (ETS1 [3]) | RUNX1 binding intensity (RUNX1 [4]) |
| --- | --- | --- | --- | --- |
| CTGTCCGCTACATCCGGGACCTGCGGGACCGCCGAT | 1770 | 823 | 2430 | 2300 |
| ACACTGGCCGGAAGGGGCGGGACCGCGAGTTAAGAG | 1280 | 791 | 2380 | 1320 |
| CCCGACTTCCGCCGCTGGTGGCCACCCGCAGGTAGT | 732 | 789 | 1050 | 2050 |
| ACGAGGTTGGCCTCATCCGGTGGTTTTCGCAGCACG | 1290 | 837 | 1280 | 1710 |
| TGCCCTGACTTCCTGGTCCTGTGGTCAAGGATGGGG | 1340 | 889 | 2810 | 2000 |
| CATGCGTCACCTTCCTGTGTGGTCAGCAGTGCTTGC | 383 | 915 | 468 | 1420 |
| ACGTGATGGCAGTCTTCCTGCCCACAAGTTCTGGTC | 422 | 1250 | 486 | 1440 |
| AGGCAAACAGGATGTTCCTCTCCCACATGCAGACTT | 4200 | 806 | 3770 | 1300 |
| CCCTGACTTTTACGGAAATAGCGGTCCAAAAGCGCC | 986 | 880 | 1080 | 1160 |
| TAGGCAGGCAGGATGTGCCTATAAGCCACATGAATG | 1930 | 726 | 2240 | 962 |
| CAACTTCCGGGGCCGGTTGCCTGGCAACCGCAGGAG | 812 | 965 | 3940 | 3790 |
| GCCACAGCCGGAAGCAGGCTGACCACAAGTGCTAAG | 1880 | 1310 | 18700 | 6190 |
| ATGCCTGTAGGAGGATGTGGTTTCTACACAACTCTG | 981 | 926 | 5640 | 1400 |
| ACAAAGAAACCTACATCCTAAGCCACAGAATACAGC | 545 | 930 | 523 | 881 |
| CAAGGTTCCTCCGCTTCCTGCCCGCAGGCCGAACCT | 956 | 840 | 1600 | 1830 |
| GCGAAAAACGCGGAAATGCGGTGGCGGCGGCCCGCT | 885 | 721 | 1190 | 1210 |
| TGACTAAGACCGGAAGAAACCACAAAAACACAAAAA | 2580 | 2700 | 6730 | 4540 |
| AGGTTCTCCAGAGGAGGAAGTGGTTTGCTGCAGGCT | 2450 | 755 | 4400 | 971 |
| CTCCAGGGACAACCCGGAAACCACATTGCCCAGCGT | 2230 | 982 | 6990 | 1500 |

| Sequence | ETS1 binding intensity (ETS1 [1]) | RUNX1 binding intensity (RUNX1 [2]) | ETS1 binding intensity (ETS1 [3]) | RUNX1 binding intensity (RUNX1 [4]) |
| --- | --- | --- | --- | --- |
| GTTCTCAGCTTCCTGTTCACAGAGAAACCTCAGACA | 1370 | 946 | 1560 | 1390 |
| GAGGGCCTGGGAGGAAGTGGGTTTTGCATACAGTCC | 1870 | 673 | 2510 | 1330 |
| CTCTCCACCTCCTTCCGACCAGGACCGCACCCCCCC | 986 | 1990 | 939 | 1650 |
| ATCTCAACTAGGAAATGTTTTTGTGACCACAAAGGG | 620 | 958 | 2310 | 949 |
| AAAGGCGGAAGGGGGGCAGGGAACCCACAAAACAGA | 457 | 959 | 610 | 857 |
| CTTTCGGGGGCGGAAGTTGCGGTGCATTGTAGGTTC | 7760 | 955 | 20000 | 2800 |
| AGACGGGACCGGAAGCCGGGCCGCAGGCGGCCGGGC | 5400 | 811 | 6650 | 1240 |
| GCGGGAAAAGGGAAGTTTGCGGGAGGTCAAATCCAC | 563 | 867 | 550 | 968 |
| GCCTGCACCCTAGTTCCGGTGTGGGTGGAGGGGCCG | 1040 | 4050 | 999 | 4850 |
| GGCTTTCCGTTCAAGGATCTTTTTGCGGTCTTTGTC | 445 | 1610 | 777 | 3270 |
| GGGCAGGCCGGATGTGGGAGACCACAAAGCCCAAGG | 5360 | 820 | 27500 | 9010 |
| CCTCTGTTCTTCACAGGAAGCCACAGGCCTCCCCTG | 2840 | 958 | 3160 | 1050 |
| GGAATTTCTTTTTCCGGTCCCGCAGGGTCAGCTGAG | 1240 | 735 | 1520 | 1750 |
| TCCAGGCATTTCCCCCATGTTGGCTCACCGCACTAT | 416 | 1260 | 594 | 1290 |
| GCAACGGAGTCCGGAAGAACCACAGAGACGCGGCTC | 789 | 730 | 694 | 858 |
| TTGACTCGGGAATGTCCGGTCGTGGTAAGCAGGGTG | 770 | 683 | 858 | 999 |
| GAGGAGATTTCCGGCCCCCATCCCCGCAGCGACCTT | 1690 | 762 | 1990 | 1820 |
| CCCGGGGGCAGGAAATGTCGCCTTACCCACAGCCTT | 2470 | 873 | 5930 | 1210 |
